Data on four molecules can be found in PubChem BioAssay (EPA / NIEHS).

A word on the AC50: it is the midpoint of the concentration-response curve, whichever way the signal moves.

Common to all, as to details: mRNA level, 48 h; actives raise or lower the signal
Read-out in assay [1]: JUN Transcription Factor, JUN (gene 3725)
Nature of the assay: LTEA_HepaRG_JUN: Life Technologies and Expression Analysis (LTEA) Assay for JUN Transcription Factor using HepaRG (AID 2283513). An outline of the steps:
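Read-out is JUN transcript level by TaqMan qRT-PCR, normalized to ACTB, GAPDH and POLR2A, after 48 h chemical treatment of HepaRG cells. Concentration-response spanned eight half-log points up to 100 uM in 0.5% DMSO.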

Read-out in assay [2]: Lipase C (LIPC), LIPC (gene 3990)
Kind of assay: LTEA_HepaRG_LIPC: Life Technologies and Expression Analysis (LTEA) Assay for Lipase C (LIPC) using HepaRG (AID 2283514). Summed up:
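HepaRG, 48 h exposure, 8-pt half-log series from 100 uM in 0.5% DMSO, duplicates. Readout: LIPC mRNA by Fluidigm qRT-PCR, housekeeping-normalized (ACTB/GAPDH/POLR2A). Gain or loss fitted bidirectionally against DMSO baseline.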

Read-out in assay [3]: Lipoprotein lipase (LPL), LPL (gene 4023)
Kind of assay: LTEA_HepaRG_LPL: Life Technologies and Expression Analysis (LTEA) Assay for Lipoprotein lipase (LPL) using HepaRG (AID 2283515). Summed up: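 HepaRG, 48 h exposure, 8-pt half-log dilutions from 100 uM, 0.5% DMSO vehicle, duplicates; qRT-PCR (Fluidigm array) of LPL mRNA vs housekeeping genes; bidirectional curve fit relative to DMSO baseline.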

Read-out in assay [4]: MicroRNA 122 (MIR122), gene 406906
Kind of assay: LTEA_HepaRG_MIR122: Life Technologies and Expression Analysis (LTEA) Assay for MicroRNA 122 (MIR122) using HepaRG (AID 2283516). Also: the transcript read is the microRNA miR-122. Summed up:
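Human liver HepaRG cultures receive test chemicals for 48 h at eight half-log concentrations from 100 uM. Expression is quantified by qRT-PCR with ACTB/GAPDH/POLR2A normalization and fitted bidirectionally against 0.5% DMSO.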

Read-out in the next assay: MYC, MYC (gene 4609)
Nature of the assay: LTEA_HepaRG_MYC: Life Technologies and Expression Analysis (LTEA) Assay for MYC using HepaRG (AID 2283518). Summed up:
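Expression changes were scored by TaqMan qRT-PCR with ACTB, GAPDH and POLR2A normalization. Cultures in serum-free induction medium received duplicate 8-point concentration series, highest 100 uM, for 48 h; DMSO (0.5%) served as baseline.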

Read-out in assay [5]: matrix metalloproteinase-3 (MMP3), MMP3 (gene 4314)
Kind of assay: LTEA_HepaRG_MMP3: Life Technologies and Expression Analysis (LTEA) Assay for matrix metalloproteinase-3 (MMP3) using HepaRG (AID 2283519). An outline of the steps:
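qRT-PCR read-out of MMP3 mRNA (normalised to three housekeeping genes) in HepaRG liver cells after 48 h chemical exposure; 8-point half-log series, top 100 uM, 0.5% DMSO vehicle. Bidirectional curve fitting against DMSO baseline.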

Read-out in assay [6]: Paternally Expressed 10 (PEG10), PEG10 (gene 23089)
Kind of assay: LTEA_HepaRG_PEG10: Life Technologies and Expression Analysis (LTEA) Assay for Paternally Expressed 10 (PEG10) using HepaRG (AID 2283520).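 As to AC50: differentiated HepaRG human liver cells in serum-free induction medium with 0.5% DMSO; PEG10 transcript by qRT-PCR normalised to ACTB GAPDH and POLR2A.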 Summed up:
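Human HepaRG cultures are dosed for 48 h across an eight-point half-log series starting at 100 uM, with 0.5% DMSO as vehicle and baseline. Gain or loss of PEG10 transcript is measured by qRT-PCR and fitted in both directions.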

Read-out in assay [7]: Nuclear factor NF-kappa-B p105 subunit (Homo sapiens) (UniProt P19838)
Kind of assay: LTEA_HepaRG_NFKB1: Life Technologies and Expression Analysis (LTEA) Assay for Nuclear Factor Kappa B Subunit 1 (NFKB1) using HepaRG (AID 2283521).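 Also: differentiated human HepaRG liver cells in serum-free induction medium.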 An outline of the steps:
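NFKB1 transcript was measured by TaqMan qRT-PCR on Fluidigm arrays, normalised to three housekeeping genes and fitted in both directions against 0.5% DMSO. HepaRG cells were dosed in duplicate for 48 h in serum-free induction medium, eight half-log steps from 100 uM.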

Read-out in assay [8]: Protein phosphatase 2A (PPP2R4), PTPA (gene 5524)
Kind of assay: LTEA_HepaRG_PPP2R4: Life Technologies and Expression Analysis (LTEA) Assay for Protein phosphatase 2A (PPP2R4) using HepaRG (AID 2283522). Summed up:
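Cells were plated, cultured 48 h, switched to serum-free induction medium, then dosed for 48 h (8 points, max 100 uM, 0.5% DMSO). RNA was isolated and PPP2R4 expression measured by TaqMan qRT-PCR.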

Read-out in assay [9]: Phosphatase and tensin (PTEN), PTEN (gene 5728)
Nature of the assay: LTEA_HepaRG_PTEN: Life Technologies and Expression Analysis (LTEA) Assay for Phosphatase and tensin (PTEN) using HepaRG (AID 2283523). Summed up:
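HepaRG, 48 h exposure, 8-pt half-log series from 100 uM top, 0.5% DMSO vehicle, duplicates. Readout: Fluidigm qRT-PCR of PTEN transcript; housekeeping normalization (ACTB, GAPDH, POLR2A). Gain or loss fitted relative to DMSO baseline.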

Read-out in assay [10]: solute carrier (SLC22A1), SLC22A1 (gene 6580)
Nature of the assay: LTEA_HepaRG_SLC22A1: Life Technologies and Expression Analysis (LTEA) Assay for solute carrier (SLC22A1) using HepaRG (AID 2283524).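 As to AC50: differentiated human HepaRG liver cells in serum-free induction medium.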 An outline of the steps:
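qRT-PCR readout (TaqMan, Fluidigm arrays) of SLC22A1 transcript, normalized to three housekeeping genes; bidirectional curve fit relative to 0.5% DMSO vehicle. Differentiated human HepaRG cells, 48 h chemical exposure, top concentration 100 uM, half-log steps, eight points.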

Read-out in assay [11]: Pyruvate Dehydrogenase Kinase 4 (PDK4), PDK4 (gene 5166)
Kind of assay: LTEA_HepaRG_PDK4: Life Technologies and Expression Analysis (LTEA) Assay for Pyruvate Dehydrogenase Kinase 4 (PDK4) using HepaRG (AID 2283525). Summed up: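 HepaRG (human liver line), 48 h chemical exposure, 8-pt half-log CRC top 100 uM, 0.5% DMSO vehicle, duplicates. Readout: TaqMan qRT-PCR of PDK4 mRNA, housekeeping-normalized; gain/loss fit relative to DMSO baseline.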

Read-out in assay [12]: NAD(P)H dehydrogenase [quinone] 1 (NQO1), NQO1 (gene 1728)
Nature of the assay: LTEA_HepaRG_NQO1: Life Technologies and Expression Analysis (LTEA) Assay for NAD(P)H dehydrogenase [quinone] 1 (NQO1) using HepaRG (AID 2283526). An outline of the steps:
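Transcript induction or suppression is quantified by qRT-PCR in human HepaRG liver cells dosed for 48 hours. Eight half-log concentrations topping at 100 uM are used, with 0.5% DMSO as vehicle and baseline.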

Read-out in assay [13]: Nuclear factor erythroid 2-related factor 2 (Homo sapiens) (UniProt Q16236)
Nature of the assay: LTEA_HepaRG_NFE2L2: Life Technologies and Expression Analysis (LTEA) Assay for Nuclear factor erythroid 2-related factor 2 (NFE2L2) Transcription Factor using HepaRG (AID 2283527). Summed up: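 HepaRG, 48 h dosing, 8-pt half-log series from 100 uM in 0.5% DMSO, duplicates. Read-out: NFE2L2 mRNA by qRT-PCR (ACTB/GAPDH/POLR2A normalization). Bidirectional curve fit vs DMSO baseline.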

Read-out in assay [14]: succinate dehydrogenase complex iron sulfur subunit B (SDHB), SDHB (gene 6390)
Nature of the assay: LTEA_HepaRG_SDHB: Life Technologies and Expression Analysis (LTEA) Assay for succinate dehydrogenase complex iron sulfur subunit B (SDHB) using HepaRG (AID 2283528). Summed up:
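SDHB transcript level read by TaqMan qRT-PCR, housekeeping-normalised (ACTB, GAPDH, POLR2A), after 48 h chemical treatment of plated HepaRG cells; eight concentrations top 100 uM, half-log steps, 0.5% DMSO, duplicates; fitted both directions against DMSO.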

Read-out in assay [15]: Signal transducer and activator of transcription 3 (Homo sapiens) (UniProt P40763)
Nature of the assay: LTEA_HepaRG_STAT3: Life Technologies and Expression Analysis (LTEA) Assay for Signal transducer and activator of transcription (STAT3) using HepaRG (AID 2283529). Summed up:
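HepaRG, 48 h exposure, 8-pt half-log series (top 100 uM), 0.5% DMSO vehicle, duplicates. Readout: STAT3 transcript by Fluidigm qRT-PCR, housekeeping-normalized; bidirectional fit vs DMSO baseline.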

Read-out in assay [16]: sulfotransferase 2A1 (SULT2A1), SULT2A1 (gene 6822)
Kind of assay: LTEA_HepaRG_SULT2A1: Life Technologies and Expression Analysis (LTEA) Assay for sulfotransferase 2A1 (SULT2A1) using HepaRG (AID 2283531). An outline of the steps: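 Gene-expression endpoint in a human liver cell line: SULT2A1 mRNA change after 48 h chemical treatment, curves fitted in both directions relative to 0.5% DMSO vehicle. Concentrations spanned eight half-log steps from 100 uM.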

Read-out in assay [17]: Transforming Growth Factor (TGFA), TGFA (gene 7039)
Kind of assay: LTEA_HepaRG_TGFA: Life Technologies and Expression Analysis (LTEA) Assay for Transforming Growth Factor (TGFA) using HepaRG (AID 2283532). Summed up:
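qRT-PCR read-out of TGFA transcript, normalized to three housekeeping genes, fitted bidirectionally against 0.5% DMSO baseline. Human HepaRG cultures received chemicals for 48 h at eight half-log concentrations, top 100 uM.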

Read-out in assay [18]: solute carrier (SLCO1B1), SLCO1B1 (gene 10599)
Nature of the assay: LTEA_HepaRG_SLCO1B1: Life Technologies and Expression Analysis (LTEA) Assay for solute carrier (SLCO1B1) using HepaRG (AID 2283530). Summed up:
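Human HepaRG cultures treated for 48 h with an eight-concentration half-log series topping at 100 uM; SLCO1B1 measured by qRT-PCR and fitted bidirectionally relative to DMSO.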

Calls of active or inactive are those of the source. The calls were made as follows: active = hit-call score of the fitted dose curve at least 0.9, where 1 is the maximum; inactive = score below 0.9.

Chain of Nuclear factor NF-kappa-B p105 subunit (Homo sapiens) (P19838 whole entry, looked up): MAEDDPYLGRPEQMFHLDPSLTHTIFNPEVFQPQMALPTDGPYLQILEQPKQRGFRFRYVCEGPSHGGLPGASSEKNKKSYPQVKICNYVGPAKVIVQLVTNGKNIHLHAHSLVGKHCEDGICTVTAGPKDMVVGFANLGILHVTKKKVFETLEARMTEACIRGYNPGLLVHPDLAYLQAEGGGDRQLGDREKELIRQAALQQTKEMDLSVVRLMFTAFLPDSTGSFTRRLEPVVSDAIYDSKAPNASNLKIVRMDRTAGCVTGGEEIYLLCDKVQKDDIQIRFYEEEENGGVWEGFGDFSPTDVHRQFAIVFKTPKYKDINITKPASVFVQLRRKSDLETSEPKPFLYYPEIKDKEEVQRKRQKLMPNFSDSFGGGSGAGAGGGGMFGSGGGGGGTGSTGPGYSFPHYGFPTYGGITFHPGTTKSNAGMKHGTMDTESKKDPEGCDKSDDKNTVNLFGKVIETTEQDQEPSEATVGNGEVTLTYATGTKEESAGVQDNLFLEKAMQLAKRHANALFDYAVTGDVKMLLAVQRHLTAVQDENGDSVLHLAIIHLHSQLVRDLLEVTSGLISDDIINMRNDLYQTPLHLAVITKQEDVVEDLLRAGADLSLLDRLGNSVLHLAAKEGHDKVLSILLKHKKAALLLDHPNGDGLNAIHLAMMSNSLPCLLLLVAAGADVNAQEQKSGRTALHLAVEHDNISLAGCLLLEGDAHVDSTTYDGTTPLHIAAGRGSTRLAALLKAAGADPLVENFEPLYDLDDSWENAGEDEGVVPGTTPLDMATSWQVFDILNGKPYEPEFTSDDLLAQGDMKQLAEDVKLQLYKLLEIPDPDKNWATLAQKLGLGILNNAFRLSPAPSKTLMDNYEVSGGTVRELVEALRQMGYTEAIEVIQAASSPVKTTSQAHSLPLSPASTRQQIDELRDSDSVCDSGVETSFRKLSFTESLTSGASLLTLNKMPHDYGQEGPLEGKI
Chain of Nuclear factor erythroid 2-related factor 2 (Homo sapiens) (Q16236 whole entry, looked up): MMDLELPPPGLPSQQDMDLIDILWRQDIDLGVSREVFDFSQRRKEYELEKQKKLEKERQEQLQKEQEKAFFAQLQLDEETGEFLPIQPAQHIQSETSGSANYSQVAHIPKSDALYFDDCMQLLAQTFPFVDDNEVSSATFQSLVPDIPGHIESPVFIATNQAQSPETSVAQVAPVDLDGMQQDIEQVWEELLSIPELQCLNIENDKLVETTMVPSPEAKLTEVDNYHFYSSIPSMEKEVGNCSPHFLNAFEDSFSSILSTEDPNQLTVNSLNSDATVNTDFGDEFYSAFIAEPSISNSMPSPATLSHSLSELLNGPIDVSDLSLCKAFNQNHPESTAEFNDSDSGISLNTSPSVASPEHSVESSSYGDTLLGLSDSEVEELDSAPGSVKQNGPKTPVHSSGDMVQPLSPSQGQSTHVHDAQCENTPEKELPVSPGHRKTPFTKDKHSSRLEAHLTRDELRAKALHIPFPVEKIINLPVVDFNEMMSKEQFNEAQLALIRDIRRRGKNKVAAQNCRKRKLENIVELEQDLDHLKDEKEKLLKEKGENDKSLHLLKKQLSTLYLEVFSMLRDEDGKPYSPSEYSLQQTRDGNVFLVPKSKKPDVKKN
Chain of Signal transducer and activator of transcription 3 (Homo sapiens) (P40763 whole entry, looked up): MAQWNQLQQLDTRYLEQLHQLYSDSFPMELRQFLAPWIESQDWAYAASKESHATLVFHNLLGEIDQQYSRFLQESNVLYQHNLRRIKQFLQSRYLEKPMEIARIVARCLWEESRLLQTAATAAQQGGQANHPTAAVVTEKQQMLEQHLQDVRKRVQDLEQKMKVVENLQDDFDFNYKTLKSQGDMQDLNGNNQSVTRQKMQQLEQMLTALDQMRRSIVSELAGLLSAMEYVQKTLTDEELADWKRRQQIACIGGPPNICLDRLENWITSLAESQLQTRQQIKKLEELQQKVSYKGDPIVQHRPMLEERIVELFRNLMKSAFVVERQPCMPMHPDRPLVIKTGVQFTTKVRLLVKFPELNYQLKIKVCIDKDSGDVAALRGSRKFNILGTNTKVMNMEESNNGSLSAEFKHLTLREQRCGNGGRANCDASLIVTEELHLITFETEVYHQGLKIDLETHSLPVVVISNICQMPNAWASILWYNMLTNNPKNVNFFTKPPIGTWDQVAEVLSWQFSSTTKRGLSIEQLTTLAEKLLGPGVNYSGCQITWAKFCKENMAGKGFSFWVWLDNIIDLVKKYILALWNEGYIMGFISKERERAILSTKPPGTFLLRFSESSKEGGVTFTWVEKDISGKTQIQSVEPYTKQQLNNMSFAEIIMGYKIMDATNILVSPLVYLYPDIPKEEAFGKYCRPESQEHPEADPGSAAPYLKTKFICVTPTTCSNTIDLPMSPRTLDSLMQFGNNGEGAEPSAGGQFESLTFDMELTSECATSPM

On to `Brc1ccc(Oc2ccccc2)cc1`, for which the outcome is “inactive” in assay [1]; “inactive” in assay [2]; “inactive” in assay [3]; “inactive” in [4]; “inactive” with MYC, MYC (gene 4609); “inactive” in assay [5]. Moreover, the result in assay [6], in [7], in assay [8], in assay [9], in assay [10] and in assay [11] was inactive. Further, the result in assay [12], in assay [13], in assay [14], in [15], in assay [16] and in assay [17] was inactive.

As to `Cc1ccc(N=C=O)cc1N=C=O`, the result in assay [1], in [5], in assay [7], in assay [8], in assay [9] and in assay [13] was inactive. Besides, the call in [14], in [15], in assay [18] and in assay [17] was inactive. Besides, the AC50 in assay [2] was 50 µM (active); in [3] it was 3.41 µM (active); in assay [4], 50 µM (active); in the assay with MYC, MYC (gene 4609), 19.3 µM (active); in assay [6] it was 12.4 µM (active); in [11] it was 19.6 µM (active). For the same molecule, the figures for the AC50 in assay [12] and in assay [16] were 38.9 µM (active) and 31.4 µM (active), respectively.

Regarding `COP(=S)(OC)SCN1C(=O)c2ccccc2C1=O`, the outcome in assay [1] was “inactive”; in assay [2], “inactive”; in assay [3] it was “inactive”; in [4], “inactive”; with MYC, MYC (gene 4609) it was “inactive”; in [5], “inactive”. Moreover, the outcome in assay [6], in assay [7], in assay [8], in [9], in [10] and in assay [11] was inactive. Also, the result in [12], in [13], in assay [14], in assay [15], in [16] and in assay [17] was inactive.

Regarding `Cc1cccc(N)c1N`, the outcome in assay [1] is “inactive”; with MYC, MYC (gene 4609) it was “inactive”; in assay [5] it was “inactive”; in [7], “inactive”; in assay [8], “inactive”; in assay [9], “inactive”. The molecule was called inactive in [11], in assay [12], in [13], in [14], in [16] and in assay [17]. Also, the AC50 in assay [2] was 58.7 µM (active); in assay [3], 35.8 µM (active); in assay [4] it was 50 µM (active); in [6], 50 µM (active); in assay [10], 47.4 µM (active); in assay [15], 9.92 µM (active). In assay [18], the AC50 was 50 µM (active).
